# PubChem BioAssay AID588342 (National Center for Advancing Translational Sciences (NCATS), 2011)
# Screen size: about 360,000 compounds; about 25,000 (6.9%) were called active. Not shown: some 9% with an inconclusive outcome. This excerpt belongs to a sample that is enriched for actives. Values without a mark were called inactive. Calls come from the whole dose curve; as a rule, active = well fitted inhibition curve with a large enough effect; inconclusive = small, poorly fitted or top-dose-only effect; inactive = flat fitted curve, though single readings scatter.
# Molecular target: Luciferin 4-monooxygenase (Photinus pyralis) (UniProt P08659)
# Sequence (P08659 whole entry, looked up): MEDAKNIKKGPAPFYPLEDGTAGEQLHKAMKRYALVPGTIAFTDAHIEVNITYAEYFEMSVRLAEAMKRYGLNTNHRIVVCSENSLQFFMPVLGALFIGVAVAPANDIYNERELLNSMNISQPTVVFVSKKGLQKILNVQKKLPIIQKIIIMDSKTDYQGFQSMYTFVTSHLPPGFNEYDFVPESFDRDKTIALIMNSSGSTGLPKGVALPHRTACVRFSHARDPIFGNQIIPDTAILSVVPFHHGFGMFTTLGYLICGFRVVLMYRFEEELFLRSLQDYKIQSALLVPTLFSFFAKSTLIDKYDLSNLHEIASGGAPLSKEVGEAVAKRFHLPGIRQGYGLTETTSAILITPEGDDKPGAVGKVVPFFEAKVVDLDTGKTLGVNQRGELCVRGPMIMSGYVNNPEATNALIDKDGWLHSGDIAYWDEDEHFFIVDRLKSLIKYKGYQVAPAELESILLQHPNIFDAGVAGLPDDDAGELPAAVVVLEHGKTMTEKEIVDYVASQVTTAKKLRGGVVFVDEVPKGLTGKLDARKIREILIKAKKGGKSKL
# Test: qHTS profiling assay for firefly luciferase inhibitor/activator using purifed enzyme and Km concentrations of substrates (counterscreen for miR-21 project); note: nearly all actives have a fitted effect of over 55% in size;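 for activity change, negative = inhibition: plate controls were vehicle for no effect and reference inhibitor for full effect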
# Details: purified FLuc, luminescence inhibition; series mostly up to 57.5 µM; activity change, negative = inhibition: at the top concentration
# From the text: MLPCN Grant: 1 R21 NS059478-01 (miR-21 grant) Assay Provider: NCGC NCGC Assay Overview: Firefly (Photinus pyralis) luciferase is one of the most commonly used transcriptional reporters for a number of reasons. It is considered one of the more dynamically responsive reporters -that is, responsive to changes in reporter transcription - as it requires no post-translational modifications and is enzymatically active directly after protein synthesis (Wood, 1998). Additionally, the half-life of the luciferase protein is short relative to other reporter-gene products (Wood, 1995). Whereas reporters with long half-lives potentially allow for increased signal due to accumulation of reporter-gene product, once accumulated in the cell, dynamic changes in reporter-gene expression may be difficult to detect(Fan and Wood, 2007; Almond et al., 2004). It has been shown that wild-type P. pyralis luciferase has a half-life of approximately […] hours in mammalian cells (Thompson et al., 1991). Firefly luciferase reporter-gene assays are also generally considered one of the most sensitive assay types (Wood, 1995; Wood, 1998). Although light produced in a bioluminescence reaction is of lower intensity than that produced during fluorescence emission, this is offset by little to no background light inherent to luminescent assays. Thus the luciferase reporter can be expressed at much lower levels than fluorescent proteins while still providing robust signal. # However, it was initially observed, in 1991, by Thompson et al., that compounds that resemble the substrates of firefly luciferase (FLuc) can act as competitive inhibitors of the enzyme, and that these compounds, upon interaction with luciferase in the cell, can actually stabilize the protein and increase its half-life. Accumulated intracellular FLuc protein can be measured as an increase in luminescence signal, upon addition of detection reagents (which contain high concentrations of FLuc substrates) commonly used in high-throughput screening. In cell-based reporter gene assays that use FLuc as the reporter gene to quantitate the potential influence of a given compound against the target biology, this apparent increase in luminescence can mistakenly be interpreted as identification of a compound that is active against the target of interest. This is the case for the miR-21 FLuc reporter gene assay used to identify inhibitors of the miR-21 pathway (PubChem AID 2289) - compounds of interest will inhibit miR-21 biogenesis/expression or activity, and are identified by causing an increase in luminescence, due to increased FLuc translation. However, FLuc inhibitory compounds that stabilize the FLuc protein will give an identical read-out, making it difficult to distinguish compounds that are active against the target from those active against FLuc. Previous profiling work to determine the prevalence of compounds that affect FLuc enzymatic activity (PubChem AID 411) identified that ~3% of the MLSMR library (then at ~72K) inhibited FLuc. […] Since the MLSMR had grown to ~350K compounds, and since it was expected that a significant percentage of compounds found active in the miR-21 FLuc assay would be FLuc inhibitors, the library was screened for activity against FLuc using a biochemical assay of purified FLuc and KM concentrations of FLuc substrates (D-luciferin and ATP).
# NCGC Assay Protocol Summary: Reagents: 50mM Tris acetate, pH 7.5; 10mM Mg acetate; 10uM D-luciferin (Sigma #L9504); 10uM ATP; 0.01% Tween-20; 0.05% BSA; 10nM P. pyralis luciferase (Sigma #L9506) Control compounds used were two known firefly luciferase inhibitors (compounds (2) and (5) in Auld et al., 2010), and DMSO. […]
SMILES,"activity change, negative = inhibition",Potency
COC(=O)[C@@H](NC(=O)Nc1cc(Cl)ccc1C)C(C)C,-4.44%,–
CCC(C)c1ccc(NC(=S)N2CCCC2)cc1 (centres undefined),–,15.1 µM (active)
CC(C)CNC(=O)C(=O)NCc1ccccc1,0.285%,–
C=CCC1(CC=C)CCCN1C(=O)c1cc(COc2ccc(-n3cncn3)cc2)on1,-3.43%,–
O=C(/C=C\c1cn(-c2ccccc2)nc1-c1cccs1)N1CCOCC1,–,7.57 µM (active)
Cc1cnc(CN(C)C(=O)C2CCC(=O)N(CCc3cccc(F)c3)C2)[nH]1 (centres undefined),0.959%,–
Cc1ccc(-c2nn(-c3ccccc3)cc2CN(Cc2ccccc2)C(=O)CCC(=O)O)o1,–,inactive
Cc1ccsc1C(=O)NC1CCCCC1C (centres undefined),-4.61%,–
CC(=O)N1CCN(C(=O)Nc2cccc(C(F)(F)F)c2)CC1,-0.34%,–
CCc1nn(CC(=O)N2CCN(c3ccc(Cl)cc3)CC2)c(=O)c2cc3occc3n12,-18.2%,–
COc1ccc2oc(=O)c(C(=O)NCc3ccccn3)cc2c1,-18.7%,–
CCn1c(SCC(=O)Nc2nc3ccc(OC)cc3s2)nnc1-c1ccoc1C,–,10.7 µM (active)
CCc1nn(CCCC(=O)NCc2ccccc2OC)c(=O)c2cc3occc3n12,1.41%,–
COc1ccc2[nH]c(C(=O)N/N=C/c3cc(OC)c(OC)c(OC)c3)cc2c1,–,12 µM (active)
Cc1ccc(-c2nc(Cn3c(=O)cc(-c4ccccc4)c4c(C)nn(C)c43)c(C)o2)cc1,-6.05%,–
CCOc1cc(CN2CCN(C(=O)CC(C)C)CC2)ccc1OC,-0.351%,–
Cc1oc(-c2ccccc2F)nc1CN1CCC(C(=O)NCCc2ccc(Cl)cc2)CC1,-14.6%,–
COC(=O)CN(c1nc(C)c(Cl)c(OC)n1)S(=O)(=O)c1ccc(C)cc1,0.585%,–
Cc1ccc(C)c(S(=O)(=O)c2nnn3c2nc(N2CCOCC2)c2sccc23)c1,-0.222%,–
O=C(NCc1cccs1)c1cc(-c2ccccn2)nc2ccc(Br)cc12,4.27%,–
CCOc1ccc(NC(=O)CN(C)C(=O)CSc2ccccc2)cc1OCC,7.49%,–
COc1cccc(OCC(O)CNC(=O)c2oc3c(C)c(C)ccc3c2C)c1 (centres undefined),-0.457%,–
Cc1ccc(C)c(CN2C(=O)c3ccccc3S(=O)c3ccc(C(=O)N4CCOCC4)cc32)c1 (centres undefined),-4.41%,–
Cc1ccc(C)c(Cn2c(C)c(CNCc3ccc(F)cc3)c(C(=O)O)c2C)c1,-10.6%,–
O=C(Cn1nc(Cc2cccnc2)c2ccccc2c1=O)N1CCN(c2ccccc2F)CC1,-2.35%,–
CCOc1ccc(NC(=O)CN(C)C(=O)CCSc2ccc(F)cc2)cc1OCC,3.51%,–
Cc1cc(C)cc(-n2c(SCC(=O)NCC3CCCO3)nc3c([nH]c4ccccc43)c2=O)c1 (centres undefined),-0.071%,–

SMILES,"activity change, negative = inhibition",Potency
O=C(Nc1ccn(Cc2ccccc2)n1)c1cccc(F)c1,–,4.78 µM (active)
O=C(CN1CCOCC1)Nc1c(Cl)cc(Cl)cc1Cl,-0.972%,–
C/C(=N\NC(=O)c1cccc([N+](=O)[O-])c1)c1cccnc1,0.224%,–
Cc1ccccc1OCc1nc2c3cnn(-c4ccccc4F)c3ncn2n1,-0.731%,–
O=c1c(NCc2cccs2)nccn1-c1ccccc1,-13.3%,–
Cc1cc(NC(=O)c2cccc(N3C(=O)CCC3=O)c2)no1,3.05%,–
CSc1ccc(NC(=O)/C=C/C(=O)O)cc1,-17.2%,–
CN(CC(=O)Nc1ccccc1F)S(=O)(=O)c1ccc2c(c1)c(=O)n(C)c(=O)n2C,-1.96%,–
O=C(Cn1c(=O)n(Cc2cccs2)c(=O)c2cccnc21)Nc1ccc(F)cc1,-12.1%,–
CC1CCN(S(=O)(=O)c2ccc3c(ccn3CCC(=O)NCc3ccc(N(C)C)cc3)c2)CC1,-2.72%,–
Cc1ccc(-n2ncc3c(NCCCn4ccnc4)ncnc32)cc1Cl,–,12 µM (active)
O=C(NCC12CC3CC(CC(C3)C1)C2)c1cc2nc(-c3ccccc3)cc(C(F)(F)F)n2n1,-0.997%,–
CCOC(=O)NC(=O)CSc1nnc(SCCC(=O)O)s1,2.64%,–
O=C(Nn1cnc2ccccc2c1=O)c1ccccc1,2.64%,–
COc1ccc(CNC(=O)/C(C#N)=C/c2cccc(OC)c2OC)cc1,-12.6%,–
O=c1c2ccccc2ncn1/N=C/c1ccccc1,–,1.69 µM (active)
CCC(=O)Nc1nc(C)c(C(=O)Nc2cccc(Cl)c2)s1,-11.7%,–
Cc1ccc(-c2cc(C(F)(F)F)c(C#N)c(SCC(=O)Nc3ccccc3)n2)cc1,-0.837%,–
O=C(/C=C/c1ccc(Cl)cc1Cl)NCc1ccco1,–,7.57 µM (active)
O=C(Cn1[nH]c(=O)c2ccccc2c1=O)Nc1cccc(-c2nnc3n2CCCCC3)c1,-0.0091%,–
Cc1cc(C)nc(SCC(=O)c2ccc(Cl)cc2)n1,1.59%,–
COc1cccc(C(=O)OCc2cc(=O)oc3c(C)c(C)ccc23)c1OC,–,16.9 µM (active)
COc1ccc(NC(=O)c2sc(N3CCOCC3)nc2-c2ccccc2)c(OC)c1,-2.03%,–
Cc1cccc(C)c1-n1c(C)cc(/C=C2\C(=O)NN(c3ccccc3)C2=O)c1C,–,3.38 µM (active)
Cn1c(=O)c(=O)n(C)c2cc(NC(=O)c3ccccc3Br)ccc21,4.88%,–
COc1ccc(CCNCc2c(C(=O)O)c(C)n(Cc3cccc(C)c3)c2C)cc1OC,-0.123%,–
CCc1ccc(S(=O)(=O)c2nnn3c2nc(N2CCN(CC)CC2)c2sccc23)cc1,1.88%,–
